In PubChem BioAssay AID2576 (National Center for Advancing Translational Sciences (NCATS), 2010):
“And” between values parts separate entries of the source, which are not always exact repeats. Equal entries are not always repeated. Inconclusive results are not listed. A call without a number means that no potency is given here. A structure can be active in one record and inactive in another. The source made the active and inactive calls. Calls come from the whole dose curve; as a rule, active = well fitted activation curve with a large enough effect; inconclusive = small, poorly fitted or top-dose-only effect, or effect the other way; inactive = flat fitted curve, though single readings scatter.

target: Pyruvate kinase PKM (Homo sapiens) (UniProt P14618); assay: Secondary LDH Assay for Activators of Human Pyruvate Kinase M2 isoform: for Probe SAR; details: purified hPK-M2, LDH-coupled NADH fluorescence kinetic; series mostly up to 58.4 µM
Excerpt: NIH Chemical Genomics Center [NCGC] Matthew G. Vander Heiden, M.D., Ph.D. [Harvard Medical School, 77 Avenue Louis Pasteur, Boston, MA 02115] NCGC Assay Overview: Human pyruvate kinase muscle 2 (hPK-M2)enzyme was supplied as a highly purified (>95% pure) preparation from Harvard Medical School and a secondary assay was used to evaluate compounds. This assay couples the formation of pyruvate from hPK-M2 using lactate dehydrogenase (LDH) and NADH. The depletion of NADH is followed in a fluorescent-based kinetic assay that follows the formation of pyruvate to lactate, as catalyzed LDH (described by Hannaert et al., 2002)1 Pyruvate kinase substrates, PEP and ADP, were present in the assay at 0.1 mM and 4 mM respectively. In this kinetic assay initial rates were determined by following the fluorescence of NADH depletion.
NCGC Assay Protocol Summary: Three uL of substrate mix (final concentration, 50 mM Tris-Cl pH 8.0, 200 mM KCl, 15 mM MgCl2, 0.1 mM PEP, 4.0 mM ADP, and 0.2 mM NADH) was dispensed into black-solid 1536 well plates. 23 nL of compounds were delivered by a pin tool and 1 uL of enzyme mix (final concentrations, 10 nM hPK-M2 and 1 uM of LDH) was added. Plates were immediately placed in ViewLux (Perkin Elmer) and NADH fluorescence was determined at 30 second exposure intervals for between 3 and 6 minutes. Data were normalized to the uninhibited and EC100 activation using known activators such as fructose-bis-phosphate.

Sequence of Pyruvate kinase PKM (Homo sapiens) (P14618 whole entry, looked up, canonical isoform): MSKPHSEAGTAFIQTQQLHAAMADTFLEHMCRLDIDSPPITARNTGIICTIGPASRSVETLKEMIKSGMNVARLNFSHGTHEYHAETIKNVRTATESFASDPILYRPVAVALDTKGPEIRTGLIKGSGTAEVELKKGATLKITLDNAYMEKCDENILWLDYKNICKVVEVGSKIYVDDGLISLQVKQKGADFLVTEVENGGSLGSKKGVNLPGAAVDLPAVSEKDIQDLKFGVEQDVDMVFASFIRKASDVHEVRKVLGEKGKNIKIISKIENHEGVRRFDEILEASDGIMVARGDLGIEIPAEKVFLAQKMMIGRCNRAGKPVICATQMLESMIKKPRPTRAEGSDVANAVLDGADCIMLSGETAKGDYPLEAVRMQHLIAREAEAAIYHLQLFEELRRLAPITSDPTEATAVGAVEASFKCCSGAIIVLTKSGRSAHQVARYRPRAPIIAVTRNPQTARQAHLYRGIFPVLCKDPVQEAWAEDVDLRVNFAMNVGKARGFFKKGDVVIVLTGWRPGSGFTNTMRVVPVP

Q: `O=C1CCc2cc(S(=O)(=O)NCc3ccccc3)ccc2N1` was tested. Which Potency did it give?
A: inactive

Q: With `CN(C)c1cccc(S(=O)(=O)N2CCN(S(=O)(=O)c3ccc4c(c3)OCCO4)CC2)c1` as the molecule, how does the Potency read?
A: inactive

Q: How did the Potency turn out when `O=S1(=O)N=C(Oc2cccc(Cl)c2)c2ccccc21` was run?
A: inactive

Q: How did the Potency turn out when `COc1cccc(N2C(=O)c3ccccc3C2=O)n1` was run?
A: inactive

Q: For `O=C1c2ccccc2C(=O)N1c1cccc2cccnc12`, which Potency is on record?
A: inactive

Q: For `Cc1ccc(NS(=O)(=O)c2cc3c(cc2C)NC(=O)CO3)cc1C`, which Potency is on record?
A: 1.03 µM (active)

Q: With `Cc1ccc(NS(=O)(=O)c2cc3c(cc2-c2ccsc2)NC(=O)CO3)cc1C` as the molecule, how does the Potency read?
A: inactive

Q: `Cc1ccc(NS(=O)(=O)c2cc3c(cc2Cl)CCC(=O)N3)cc1C` was tested. Which Potency did it give?
A: 0.461 µM (active)

Q: Which Potency does the source give for `O=C1c2ccccc2C(=O)N1c1cccc(=O)[nH]1` here?
A: inactive

Q: Which Potency does the source give for `COc1ccc(N2C(=O)c3ccccc3C2=O)cc1` here?
A: inactive

Q: For `O=S(=O)(c1ccc2c(c1)OCCO2)N1CCN(S(=O)(=O)c2c(F)cccc2F)CC1`, which Potency is on record?
A: 5.8 µM (active)

Q: Which Potency does the source give for `Cc1cc2c(s1)c1cnn(Cc3c(Cl)ccc(C)c3F)c(=O)c1n2C` here?
A: 0.562 µM (active)

Q: Which Potency does the source give for `O=C1c2ccccc2C(=O)N1C1CCCCC1` here?
A: inactive

Q: `Cc1ccc(NS(=O)(=O)c2ccc(Cl)cc2)cc1C` was tested. Which Potency did it give?
A: inactive

Q: How did the Potency turn out when `O=C1c2ccccc2C(=O)N1c1ccccc1O` was run?
A: inactive

Q: `COc1ccccc1OC1=NS(=O)(=O)c2ccccc21` was tested. Which Potency did it give?
A: inactive

Q: With `O=C1c2ccccc2C(=O)N1c1cccc2cnccc12` as the molecule, how does the Potency read?
A: inactive

Q: `CC(=O)Nc1ccc(S(=O)(=O)Nc2ccc(C)c(C)c2)cc1` was tested. Which Potency did it give?
A: inactive

Q: How did the Potency turn out when `O=C1c2ccccc2C(=O)N1Cc1cccnc1` was run?
A: inactive

Q: Which Potency does the source give for `Cc1ccc(NS(=O)(=O)c2ccc3c(c2)oc(=O)n3C)cc1C` here?
A: inactive

Q: How did the Potency turn out when `Cc1ccc(-c2nc3cnccn3c2Nc2ccc(C(C)C)cc2)o1` was run?
A: inactive

Q: For `COc1cccc(Cn2ncc3c4sc(S(C)=O)cc4n(C)c3c2=O)c1` (stereo not drawn), which Potency is on record?
A: 410 nM (active) and 206 nM (active)

Q: Which Potency does the source give for `O=C1NS(=O)(=O)c2ccccc21` here?
A: inactive

Q: Which Potency does the source give for `O=C1CCc2cc(S(=O)(=O)Nc3ccccc3-c3ccccc3)ccc2N1` here?
A: inactive

Q: How did the Potency turn out when `O=C1c2ccccc2C(=O)N1c1noc2ccccc12` was run?
A: inactive

Q: Which Potency does the source give for `Cc1ccc(NS(=O)(=O)c2cc3c(cc2-c2cn[nH]c2)NC(=O)CO3)cc1C` here?
A: inactive

Q: With `Cc1ccc(NS(=O)(=O)c2cc3c(cc2N(C)C)CCC(=O)N3)cc1C` as the molecule, how does the Potency read?
A: 1.46 µM (active)

Q: Which Potency does the source give for `O=C1c2ccccc2C(=O)N1c1cccc2ncccc12` here?
A: inactive

Q: For `Cc1nc(-c2ccc(S(=O)(=O)Nc3ccc(C)c(C)c3)s2)cs1`, which Potency is on record?
A: inactive

Q: `Cc1ccc(NS(=O)(=O)c2cc3c(cc2-c2ccccc2)NC(=O)CO3)cc1C` was tested. Which Potency did it give?
A: inactive

Q: For `O=S1(=O)N=C(Oc2ccccc2)c2ccccc21`, which Potency is on record?
A: inactive

Q: For `Cc1ccc(NS(=O)(=O)c2ccc3c(c2)CCN(C(=O)C(F)(F)F)C3)cc1C`, which Potency is on record?
A: inactive

Q: For `Cc1ccc(NS(=O)(=O)c2ccc(F)cc2)cc1C`, which Potency is on record?
A: inactive

Q: How did the Potency turn out when `Cc1ccc(NS(=O)(=O)c2ccc3c(c2)CCC(=O)N3)cc1C` was run?
A: 0.146 µM (active)

Q: How did the Potency turn out when `O=C1c2ccccc2C(=O)N1c1cccc(O)c1` was run?
A: inactive

Q: With `Cc1cc2c(s1)c1cnn(Cc3ccccc3F)c(=O)c1n2C` as the molecule, how does the Potency read?
A: inactive and 291 nM (active)

Q: For `O=C1CCc2cc(S(=O)(=O)Nc3ccc(-c4ccccc4)cc3)ccc2N1`, which Potency is on record?
A: inactive

Q: For `COc1ccc(S(=O)(=O)Nc2ccc(C)c(C)c2)cc1`, which Potency is on record?
A: inactive
